Sampled rows, rich in hits. Any-hit rate of the full collection: about 6.8%.
PMK inhibit – S. pneumoniae PMK inhibitors, primary screen, biochemical, mevalonate pathway, pilot trial included | AID 539, 2006 | phosphomevalonate kinase (Streptococcus pneumoniae D39) | inhibition, % at 10 µM | 65,000 compounds, 0.49% hits | purified PMK, PK/LDH-coupled NADH absorbance 340 nm;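 active = top-ranked compounds by inhibition in the single 10 µM screen, taking a fixed number of the strongest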
NADH enzymes – inhibitors of PK/LDH coupling enzymes, profiling panel, artefact control, biochemical, MLSMR library; coupled PK/LDH NADH assays, four targets; IC50, µM (series often up to 10 µM); 65,000 compounds, 0.02% hits;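 active = single-dose screening hits from any of four coupled enzyme assays that gave an IC50 when retested across doses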;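 also: the DPM-DC format reads NADH fluorescence rather than 340 nm absorbance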
MK inhibit – S. pneumoniae MK inhibitors, primary screen, biochemical, PK/LDH-coupled NADH absorbance. inhibition, % at 10 µM. purified MK, PK/LDH-coupled NADH absorbance 340 nm. 65,000 compounds, 0.48% hits. mevalonate kinase [Streptococcus pneumoniae D39];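 active = ranked among the strongest by inhibition in the single 10 µM screen, a fixed top-ranked set picked for dose follow-up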
Fluor 339 460 – intrinsic fluorescence of library compounds, ex339/em460 – biochemical, MLSMR library, data from DPM-DC assay, artefact control, profiling panel; compound autofluorescence, ex339/em460 nm, NADH buffer; stronger effect = higher value; 1 = no-compound wells, NADH background; fluorescence fold increase at 10 µM; 65,000 compounds, 5.5% hits;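 active = at 10 µM, mean starting fluorescence two-fold or more over control wells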;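 also: signal is the first read of a kinetic run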
DPM-DC inhibit – S. pneumoniae DPM-DC inhibitors, primary screen, biochemical, PK/LDH-coupled NADH fluorescence; 65,000 compounds, 0.49% hits; calls only at 10 µM; purified DPM-DC; diphosphomevalonate decarboxylase (Streptococcus pneumoniae D39);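 active = the 320 compounds with the highest percent inhibition in the single-dose primary screen, excluding strongly autofluorescent ones, cut at about 32% in these data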;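 also: kinetic rate of NADH fluorescence loss reporting ADP formed by the decarboxylase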
A340 absorber – compound light absorbance at 340 nm, profiling panel, artefact control, biochemical, MLSMR library, data from PS, PMK, MK assays; 65,000 tested, under 10 active; fold change at 10 µM; compound absorbance at 340 nm, fold over control;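 active = at 10 µM dose, initial 340 nm absorbance at least 2 fold that of control wells; inactive = change under 2 fold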;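 also: initial absorbance extrapolated from kinetic A340 decline of NADH oxidation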
Large screens that a line does not name were inactive.

Cc1nn(C(C)C(=O)O)c2ccccc12 (centres undefined)	none
CC1CCCC(NC(=O)CCn2c(=O)oc3ccccc32)C1C (centres undefined)	none
COc1ccc(-c2oc3ncnc(NCCCN4CCOCC4)c3c2-c2ccc(OC)cc2)cc1	Fluor 339 460 3.8 (not shown: DPM-DC inhibit)
COc1ccccc1CC1(C)NC(=O)N(CC(=O)N2CC(C)OC(C)C2)C1=O (centres undefined)	none
O=c1oc2ccccc2c(N2CCCCC2)c1CN1CCCCC1	none
COC(=O)c1ccc(NC(=O)C2CCCN2S(=O)(=O)c2ccc(F)cc2)cc1 (centres undefined)	none
C=CCOc1c(Cl)cc(C2NC(=O)NC(C)=C2C(=O)OC)cc1Cl (centres undefined)	none
c1ccc(-c2oc3ncnc(NCCCN4CCOCC4)c3c2-c2ccccc2)cc1	Fluor 339 460 3.8 (not shown: DPM-DC inhibit)
COCc1cc(C)c(C#N)c(=S)[nH]1	MK inhibit 58
COc1ccccc1C(=O)N1CCN(c2ccccn2)CC1	none
O=C(Nc1cccc(-c2cn3cccnc3n2)c1)c1ccc(Br)o1	Fluor 339 460 5.2 (not shown: DPM-DC inhibit)
CCOc1c(C)cc(-c2ncccc2O)cc1C	Fluor 339 460 3.8
CC(C)Oc1ccc2c(=O)c(-c3ccccc3)coc2c1	none
Cc1cc2n(n1)C(c1sccc1C)Nc1c(C)cccc1-2 (centres undefined)	Fluor 339 460 2.1
COc1cc(NC(=O)c2cc3ccccc3o2)c(OC)cc1Br	none
CC1(C)Cc2c(sc3nc(SCC(=O)O)[nH]c(=O)c23)CO1	none
COc1cccc(CN2CCN(C(=O)CC(C)C)CC2)c1	MK inhibit 61.0
NC(=O)c1cnccn1	none
COc1ccc(C(=O)N2CCN(Cc3cc(OC)c(O)c(OC)c3)CC2)cc1OC	none
Cc1cc(C(=O)CSc2nnc(-c3cccs3)o2)c(C)n1-c1ccccc1	none
COc1cccc(-c2nc(NCC3CCCO3)c3ccccc3n2)c1O (centres undefined)	none
O=C(c1c[nH]c2ccc(S(=O)(=O)N3CCC4(CC3)OCCO4)cc2c1=O)N1CCOCC1	Fluor 339 460 2.1 (not shown: DPM-DC inhibit)
C=CCc1c(C)nn(CC(=O)O)c1-c1ccccc1	none
Cc1nnc(NCc2ccco2)c2ccccc12	none
CC(=O)Nc1ccccc1C(=O)N1CC(C)OC(C)C1 (centres undefined)	none
CCCc1cc(=O)oc2cc(OCC(=O)OC)cc(OCC(=O)OC)c12	Fluor 339 460 2.1 (not shown: DPM-DC inhibit)
CCOC(=O)c1sc(N(Cc2ccccc2)C(=O)CSc2nnc(C3CC3)n2N)nc1C	none
CCn1c2ccccc2c2cc(C3C(C#N)=C(N)OC4=C3C(=O)CC(C)(C)C4)ccc21 (centres undefined)	none
CCSc1ccccc1C(=O)NCc1ccc2c(c1)OCO2	none
COc1ccc(-c2nc(N)n(C(C)=O)n2)cc1	none
Cc1cc(C)nc(N2CCC(C(=O)Nc3nnc(C)s3)CC2)n1	none
O=C(O)c1cccn2c(=O)c3ccccc3nc12	NADH enzymes 54µM, DPM-DC inhibit active
CC(=O)COc1cc(C)cc2oc(=O)c(C)c(C)c12	Fluor 339 460 3.9 (not shown: DPM-DC inhibit)
CN(c1ccc(Cl)cc1)c1cc(=O)n(C)c2ccccc12	none
CCN1CCN(c2nc3c(c(=O)n(C)c(=O)n3C)n2CCSc2nccc(C)n2)CC1	none
O/N=C1\CCCc2oc3c(c21)CCCC3	none
CCC(=O)N(CCc1ccccc1C)Cc1cc2cc3c(cc2[nH]c1=O)OCO3	Fluor 339 460 3.8 (not shown: DPM-DC inhibit)
COC(=O)c1[nH]c2cc(OC)ccc2c1NC(=O)CCN1CCCCC1	none
CCOc1cc2[nH]c(=O)n(CCCCC(=O)NC3CCCCC3)c(=O)c2cc1OCC	Fluor 339 460 2.5
CCc1cc2c3c(c(=O)oc2cc1OC)CCCC3	Fluor 339 460 3.8 (not shown: DPM-DC inhibit)
Cc1ccc2[nH]c(=O)c(CN(CCO)C(=O)NCc3ccccc3)cc2c1	none
COc1ccc(Cl)cc1NC(=O)c1ccco1	none
O=C(C(c1ccccc1)c1ccccc1)N1CCN(Cc2ccccn2)CC1	MK inhibit 52
CCCn1c(-c2cccs2)nc2ccccc21	Fluor 339 460 3.7 (not shown: DPM-DC inhibit)
COc1cc(CN2CCN(c3cccc(C)c3C)CC2)cc(OC)c1O	MK inhibit 51
CCN(CC)S(=O)(=O)c1cccc(C(=O)Nc2nc3cc4c(cc3s2)OCCO4)c1	Fluor 339 460 2.1 (not shown: DPM-DC inhibit)
COc1ccc(-c2cc3ccccc3oc2=O)cc1NC(=O)c1ccc(Br)o1	Fluor 339 460 3.8 (not shown: DPM-DC inhibit)
CC1Cc2nc(SCC(=O)Nc3ccc4c(c3)OCO4)n(CCc3ccccc3)c(=O)c2S1 (centres undefined)	DPM-DC inhibit active
COC(=O)CN(Cc1ccccc1)S(=O)(=O)c1ccc(OC)c(OC)c1	none
O=C(Nc1ccc(Cl)cc1C(=O)Nc1ccc(Br)cn1)c1ccco1	Fluor 339 460 2.27
COc1ccc(NC(=O)c2cc(-c3ccccc3OC)on2)cc1	MK inhibit 48
COc1ccccc1NC(=O)Cn1cnc2c(cnn2-c2ccc(C)c(C)c2)c1=O	none
COc1ccc(OC)c(-c2cc(C(=O)Nc3c(C)nn(Cc4ccccc4)c3C)no2)c1	none
Cc1occc1-c1nnc(SCC(=O)N2CCN(c3ccccc3F)CC2)n1C	none
CC(C)OC(=O)c1cccnc1SCc1cc(=O)n2ccccc2n1	PMK inhibit 28
COC(=O)c1cc2c(=O)n3ccccc3nc2n(C(C)C)c1=N	Fluor 339 460 3.86 (not shown: DPM-DC inhibit)
CCOC(=O)N1CCC(NC(=O)CCc2c(C)nc3ncnn3c2C)CC1	none
COC(=O)c1ccc(N2C(=O)CC(Sc3n[nH]c(C)n3)C2=O)cc1 (centres undefined)	none
CCOC(=O)CC(N)c1ccc2c(c1)OCO2 (centres undefined)	none
CCn1c(=O)c(C(=O)Nc2nc3ccccc3[nH]2)c(O)c2ccccc21	Fluor 339 460 2.4
Cc1cc(NC(=O)c2cc3nc4c(c(C(F)(F)F)n3n2)CCc2ccccc2-4)no1	Fluor 339 460 2.2 (not shown: DPM-DC inhibit)
CCN(CCNC(=O)C1CCN(c2nnc(-n3cccc3)s2)CC1)c1ccccc1	DPM-DC inhibit active
CCCn1c(NC(=O)c2ccccc2)nc2ccccc21	none
O=P(O)(c1ccc(Cl)cc1)c1ccc(Cl)cc1	none
CCOC(=O)c1c(NC(=O)c2ccn(CC)n2)sc2c1CCCC2	Fluor 339 460 2.7 (not shown: DPM-DC inhibit)
COc1ccc(F)cc1CN1CCN(c2cc(C)nc3c4c(C)cc(C)nc4nn23)CC1	Fluor 339 460 3.9 (not shown: DPM-DC inhibit)
Cc1ccc(S(=O)(=O)n2nc(-c3cccnc3)nc2N)cc1	none
C=C1CSc2nc(=O)c3c4c(sc3n21)CCC4	none
